The source of these data is the supplement of paper PMC13380429.

Molecules are shown by their SMILES.

The test concerns Vero E6 infected with SARS-CoV-2. The experiment in a line: morphology score (similarity to uninfected cells); higher = more like uninfected cells. The settings on record: 24 h.
`COC(=O)Nc1ccc2[nH]cc(CCNC(C)=O)c2c1` (10 µM) came in with a morphology score of 0.0711. The result for `O=c1[nH]cc(F)c(=O)[nH]1` [5-fluorouracil] (0.833333 µM) reads 0.0377; that for `CC1(CN)Cc2ccccc2C1` (10 µM), 0.0351. Molecule `Cc1cc(O)c2c(=O)c3c(O)cc(O)c4c5c(O)cc(O)c6c(=O)c7c(O)cc(C)c8c1c2c(c34)c(c78)c65` [hypericin] (10 µM) registered a morphology score of -0.152.

In the case of `Cc1oc2ccccc2c1CNC(=O)NCc1cccs1` (10 µM), the morphology score turned out to be 0.0505. The result for `C#C[C@]1(O)CC[C@H]2[C@@H]3CCC4=CC(=O)CC[C@@H]4[C@H]3CC[C@@]21CC` [norgestrel] (10 µM) reads 0.191; that for `CC(=O)[C@H]1CC[C@H]2[C@@H]3C[C@H](C)C4=CC(=O)CC[C@]4(C)[C@H]3[C@@H](O)C[C@]12C` [medrysone] (10 µM), 0.0629; that for `NS(=O)(=O)c1ccc(-n2nc(C(F)(F)F)cc2-c2ccc(Cl)cc2)cc1` (10 µM), 0.0527. The result for `Cc1ccccc1N1CCN(S(=O)(=O)C[C@]23CC[C@H](C[C@@H]2NC(=O)[C@@H](N)CCS(C)(=O)=O)C3(C)C)CC1` (10 µM) reads 0.049; that for `Cc1ccc(C(=O)C(C)CN2CCCCC2)cc1` (stereo unspecified) [tolperisone] (10 µM), 0.383; that for `COc1ccc(NC(=O)c2ccc(-c3ccc(-c4noc(C)n4)cc3C)cc2)cc1N1CCN(C)CC1` (0.833333 µM), 0.0674. Molecule `COc1c2ccoc2cc2oc(=O)ccc12` [bergapten] (10 µM) came in with a morphology score of 0.0727. `O=C(NC(NC(=S)Nc1ccc(F)c([N+](=O)[O-])c1)C(Cl)(Cl)Cl)C(c1ccccc1)c1ccccc1` (stereo unspecified) (0.833333 µM): the morphology score is 0.0472.

Take `O=C(C=Cc1ccccc1)NC(NC(=S)Nc1ccc(Cl)cc1)C(Cl)(Cl)Cl` (stereo unspecified) (10 µM): the morphology score was -0.143. The result for `CN(N=O)C(=O)N[C@@H](C=O)[C@@H](O)[C@H](O)[C@H](O)CO` [streptozotocin] (10 µM) reads 0.0397.

Turning to `O=Nc1c(O)[nH]c2c(Cl)c(Cl)ccc12` (10 µM), the morphology score came to 0.117. The result for `Cc1cc(N)c2ccccc2[n+]1CCCCCCCCCC[n+]1c(C)cc(N)c2ccccc21` [dequalinium] (10 µM) reads 0.175. For the molecule `Cn1c(-c2ccccc2)nnc1S(C)(=O)=O` (10 µM), the morphology score came to 0.268. The result for `CC(C)(C)Cn1c(N)nc2ccc(-c3[nH]c(C(C)(C)C)nc3-c3ccc(F)cc3)nc21` (10 µM) reads -0.205; that for `NCc1ccccc1CC(=O)N[C@@H]1C(=O)N2C(C(=O)O)=C(CSc3nnnn3CC(=O)O)CS[C@H]12` [ceforanide] (10 µM), 0.13. The result for `CC(C(=O)O)c1ccc(N2Cc3ccccc3C2=O)cc1` (stereo unspecified) [indoprofen] (10 µM) reads -0.106; that for `Cc1ncc(C)n2nc([C@@H]3C[C@H]3c3nc4c5cccnc5ccn4c3C)nc12` (10 µM), -0.0961; that for `CC(Cc1ccc(O)cc1)NCC(O)c1cc(O)cc(O)c1` (stereo unspecified) [fenoterol] (10 µM), -0.0121.

Consider `CCCCCN(C)CCC(O)(P(=O)(O)O)P(=O)(O)O` [ibandronate] (10 µM), for which the morphology score was -0.0259. The molecule `C[C@@H]1CCN(C(=O)CC#N)C[C@@H]1N(C)c1ncnc2[nH]ccc12` (10 µM) returned a morphology score of 0.281. The result for `O=S(=O)(O)NC1CCCCC1` [cyclamic-acid] (10 µM) reads 0.146; that for `Cc1ccccc1CN1C(=O)C2=C(CCN(Cc3ccccc3)C2)N2CCN=C12` (0.833333 µM), -0.16; that for `CC(C)CCNC(=O)[C@H](CC(C)C)NC(=O)[C@H]1O[C@@H]1C(=O)O` [loxistatin-acid] (10 µM), 0.296.

Molecule `COc1cc2/c(=N/c3ccc(Br)cc3F)nc[nH]c2cc1OCC1CCN(C)CC1` [vandetanib] (10 µM) displayed a morphology score of 0.0459. The result for `CSc1ccc2c(c1)[C@H](N1CCN(C)CC1)Cc1ccccc1S2` (racemic) [metitepine] (0.833333 µM) reads -0.0536; that for `C=CC(=O)Nc1cccc(Nc2nc(Nc3ccc(NC4CN(CCF)C4)cc3OC)ncc2C(F)(F)F)c1` (0.833333 µM), -0.356.

`COc1cc(Br)c(Nc2nc(-c3c(C)nc4ncccn34)cs2)c(Br)c1` (10 µM) displayed a morphology score of -0.31.

Molecule `Cc1cc(O)c(-c2ccc([C@@H](C)CN)cc2)c2c1[nH]c(=O)c1sccc12` (0.833333 µM) yielded a morphology score of -0.046.

Consider `Nc1ncnc2c1c(COc1cccc(Cl)c1)nn2C1CCOCC1` (10 µM), for which the morphology score is 0.00558.

The molecule `C[n+]1ccccc1C=NO` [pralidoxime] (10 µM) came in with a morphology score of -0.226. The result for `S=P(N1CC1)(N1CC1)N1CC1` [thiotepa] (10 µM) reads 0.127.
